GLP-1R agonist = qHTS of GLP-1 Receptor Agonists; Glucagon-like peptide 1 receptor (Homo sapiens), P43220; HEK293 GLP-1R CRE-luciferase, luminescence, 4-6 h; cells express a hypersensitive GLP-1R form; Potency, µM (highest dose often 45.6 µM), inactives show at the highest dose activation, usual class: activators; 380,000 tested, 0.007% active; AID 624172, 2012; also: % of control where 0% means no effect
Target sequence (P43220 whole entry, looked up): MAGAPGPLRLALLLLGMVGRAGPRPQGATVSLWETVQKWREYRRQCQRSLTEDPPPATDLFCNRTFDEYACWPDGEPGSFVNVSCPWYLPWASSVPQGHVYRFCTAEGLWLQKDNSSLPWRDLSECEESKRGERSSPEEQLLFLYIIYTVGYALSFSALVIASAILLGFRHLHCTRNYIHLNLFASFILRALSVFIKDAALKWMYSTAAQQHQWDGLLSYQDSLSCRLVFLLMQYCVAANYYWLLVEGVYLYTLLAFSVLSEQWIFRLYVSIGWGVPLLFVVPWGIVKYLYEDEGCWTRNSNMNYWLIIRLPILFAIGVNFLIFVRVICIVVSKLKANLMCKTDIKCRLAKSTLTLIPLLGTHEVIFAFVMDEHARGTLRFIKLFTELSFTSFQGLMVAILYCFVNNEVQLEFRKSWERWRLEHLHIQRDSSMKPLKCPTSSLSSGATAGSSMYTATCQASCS
GLP1R cytotox = qHTS of GLP-1 Receptor Inverse Agonists: Cytotox Screen | HEK293 cAMP-luciferase reporter cells, luminescence, 24 h | Potency, µM (series often up to 38.3 µM), for the others: at the highest dose activity change, negative = inhibition, hits mostly inhibitors | 410,000 tested, 0.13% active;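 also: loss of luciferase light is scored as toxicity; % is scaled to controls: 0 for no effect and ±100 for the full control effect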
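Cells in DMEM/10% Nu serum/1% pen-strep, 1536-well format. Pre-incubated 12 h, dosed with 23 nL compound, incubated a further 24 h. Luciferase detection, 12 min at room temp, luminescence.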
GLP-1R inv ag = qHTS of GLP-1 Receptor Inverse Agonists (Inhibition Mode); Glucagon-like peptide 1 receptor (Homo sapiens), P43220; HEK293 GLP-1R CRE-luciferase, luminescence, 24 h; GLP-1R form is constitutively active; Potency, µM (highest dose often 38.3 µM), for the others: at the top dose activity change, negative = inhibition, most hits filed as inhibitors; 410,000 tested, 1.6% active; AID 624417, 2012; also: % is scaled to controls: 0 for no effect and ±100 for the full control effect; nearly all actives have a fitted effect of over 55% in size
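Assay principle: reduced luminescence from a cAMP-responsive reporter in HEK293 cells co-expressing a constitutively active GLP-1R. Conditions: 24 hr compound incubation, 37 deg C, 5% CO2.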
BRCA1 expr act = qHTS Assay to Identify Small Molecule Activators of BRCA1 Expression; Potency, µM (doses to about 46.1 µM), without a hit: at the highest dose activation, hits mostly activators; MCF7-BRCA1-FFLuc reporter, luminescence, 48 h; response scale: scaled: vehicle 0%, 10 µM genistein 100%; AID 624202, 2012; 380,000 tested, 1.1% active; also: nearly all actives have a fitted effect of over 80% in size
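Using MCF7 cells harboring a BRCA1 firefly luciferase reporter, plated 2 h before compound pinning, the screen measured luminescence after 48 h incubation. Responses were normalized to DMSO and 10 microM genistein, then fitted for concentration-effect.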
* = called active by the depositor. This is a sample that favours compounds with a hit; in the whole collection about 2.6% have one here. Calls follow the shape of the dose curve; as a rule, active = well fitted curve in the direction sought with a large enough effect; inconclusive = small, poorly fitted or top-dose-only effect, or another doubt; inactive = no such curve, though single readings can be large; an effect the other way counts as inactive or inconclusive. Potency is read from the fitted curve at half-maximal effect.

How did CC1CCc2sc(C(=O)NC3CCCCC3)cc2C1 (centres undefined) do in these assays?
GLP-1R agonist: 7.2%; GLP1R cytotox: -2.0%; GLP-1R inv ag: 1.9%; BRCA1 expr act: 11.2µM*

What do the screens show for `CC1CCCN(C(=O)CNC(=O)c2cccs2)C1` (centres undefined)?
GLP-1R agonist: -2.1%; GLP1R cytotox: -4.1%; GLP-1R inv ag: 15.9%; BRCA1 expr act: 10µM*

What do the screens show for `COc1ccc(NC(=O)Nc2cc3oc4ccccc4c3cc2OC)cc1`?
GLP-1R agonist: -11.2%; GLP1R cytotox: 9.5%; GLP-1R inv ag: inconclusive; BRCA1 expr act: -52.8%

What do the screens show for `O=C(NCc1ccccn1)c1cc(-c2ccc(-c3ccccc3)cc2)nc2ccccc12`?
GLP-1R agonist: 3.1%; GLP1R cytotox: -8.0%; GLP-1R inv ag: 2µM*; BRCA1 expr act: 49.2%

Results for Cc1ccc2c(c1)N(C(=O)Nc1cccc3c1CCCC3)CC(C)O2 (centres undefined) ?
GLP1R cytotox: 24.0%; GLP-1R inv ag: 10µM*

Results for Cc1ccccc1Cn1c(=O)n(CCc2ccccc2)c(=O)c2c(C)c(C)sc21 ?
GLP1R cytotox: 8.4%; GLP-1R inv ag: 6.7%

How did Cn1cccc1C(C#N)c1ncc(C(F)(F)F)cc1Cl (centres undefined) do in these assays?
GLP-1R agonist: 7.6%; GLP1R cytotox: -6.7%; GLP-1R inv ag: -8.6%; BRCA1 expr act: -6.6%

How did Cc1ccc(C)c(SCC(=O)NCC(c2ccco2)N2CCCCC2)c1 (centres undefined) do in these assays?
GLP-1R agonist: -2.7%; GLP1R cytotox: 3.7%; GLP-1R inv ag: 11.2µM*; BRCA1 expr act: -8.7%

Results for COc1ccc(CNC(=O)c2cc(-c3cccs3)nc3ccccc23)c(OC)c1 ?
GLP1R cytotox: -6.0%; GLP-1R inv ag: 0.3%

What do the screens show for `Cc1ccc(CSc2nnc(-c3ccc(NC(=O)CCc4ccccc4)cc3)n2C)cc1`?
BRCA1 expr act: 23.5%

Results for Cc1ccc(F)cc1NC(=O)N1CCN(C2c3ccccc3-c3ccccc32)CC1 ?
GLP-1R agonist: 2.1%; GLP1R cytotox: 2.7%; GLP-1R inv ag: 12.6µM*; BRCA1 expr act: -37.4%

Results for Cc1sc2nc3ccc(NCc4ccco4)nn3c(=O)c2c1C ?
GLP-1R agonist: 1.4%; GLP1R cytotox: inactive; GLP-1R inv ag: 57.1%; BRCA1 expr act: 20.2%

How did CCCCN1C(=O)N(CCc2ccc(F)cc2)S(=O)(=O)c2cc(C(F)(F)F)ccc21 do in these assays?
GLP-1R agonist: 4.0%; GLP1R cytotox: 3.8%; GLP-1R inv ag: 10µM*; BRCA1 expr act: 0.0%

What do the screens show for `COc1cccc(C(=O)NCC(c2ccc(N(C)C)cc2)N2CCc3ccccc32)c1` (centres undefined)?
GLP1R cytotox: -9.5%; GLP-1R inv ag: 9.4%

How did COc1ccc(C(CNC(=O)c2ccc(NS(=O)(=O)c3ccc4c(c3)OCCO4)cc2)N(C)C)cc1 (centres undefined) do in these assays?
GLP-1R agonist: -1.5%; GLP1R cytotox: 2.1%; GLP-1R inv ag: inconclusive; BRCA1 expr act: -13.4%

What do the screens show for `Nc1c(C(=O)Nc2ccc3c(c2)OCCO3)nnn1Cc1cccc(Cl)c1`?
GLP-1R agonist: 12.6%; GLP1R cytotox: -4.6%; GLP-1R inv ag: -21.7%; BRCA1 expr act: 3.16µM*

How did COc1cc2c(cc1NC(=O)Nc1ccc(C)cc1)oc1ccccc12 do in these assays?
GLP-1R agonist: -2.9%; GLP1R cytotox: -18.1%; GLP-1R inv ag: 1.78µM*; BRCA1 expr act: -48.5%

How did Cc1nc([N+](=O)[O-])c(Br)n1CC(=O)c1ccc(Cl)cc1 do in these assays?
GLP-1R agonist: -47.8%; GLP1R cytotox: -18.2%; GLP-1R inv ag: inconclusive; BRCA1 expr act: -73.7%

Results for COc1ccc2c(c1)c1c(c(=O)n(Cc3ccccc3)c(=O)n1Cc1ccccc1Cl)n2C ?
GLP-1R agonist: 0.1%; GLP1R cytotox: -5.3%; GLP-1R inv ag: 21.1%; BRCA1 expr act: 12.3%

What do the screens show for `O=C(NC(=O)c1ccc(Cl)cc1)OC1CCCCC1`?
GLP-1R agonist: 0.0%; GLP1R cytotox: 1.8%; GLP-1R inv ag: 0.0%; BRCA1 expr act: 12.6µM*

Source: PubChem BioAssay (National Center for Advancing Translational Sciences (NCATS))
